A selection: hits, their analogues and other compounds. The true share with any hit is near 0.86%.
TAR Tat displ = HIV-1 TAR-Tat binding disruption; AID 1259389; actives 0.6% (n = 100,000); z-score (test concentration not listed); HIV-1 TAR RNA, Tat peptide displacement FRET; active compounds read high; active = z-score of 3 or more in at least 2 runs
CDC25B-CDK2 inh = human CDC25B-CDK2/CyclinA binding inhibition | P30305+P24941 | HTRF CDC25B-CDK2/CyclinA binding, anti-His/anti-Flag; active compounds read high | z-score (no concentration beside the values) | actives 0.72% (n = 94,000) | AID 1259370; in the data active = z-score above about 3.2
Numbers without * were called inactive; x = no result given.

SMILES	TAR Tat displ	CDC25B-CDK2 inh
CCc1ccc(CN2CCN(Cc3cc(Br)ccc3O)CC2)cc1	1.3	-0.94
O=C1C2CCN(CC2)C1Cc1ccc(OCCOc2ccccc2)cc1 (stereo not given)	0.32	-0.64
COc1ccc(-n2nc(C)c3c2NC(=O)CSC3c2ccsc2)cc1 (stereo not given)	-0.45	-1.5
O=[N+]([O-])c1cc(O)c(O)c([N+](=O)[O-])c1	9.5*	-3.6
O=C1CCN(CC(=O)c2ccc3cc[nH]c3c2)CC1	0.14	2
CCCOc1ccc(C2SCC(=O)Nc3n[nH]c(C)c32)cc1 (stereo not given)	2.6	-2.6
COc1cc2c(cc1O)CC1c3c(cc(O)c(OC)c3-2)CCN1C (stereo not given)	7.7*	x
CC[C@@H](CO)NC(=O)[C@@H]1C=C2c3cccc4[nH]cc(c34)C[C@H]2N(C)C1	0.85	4.2*
CCC(C)C(=O)O[C@H]1[C@H](O)C2C(CN3CC(C)CCC3[C@@]2(C)O)C2C[C@]34O[C@]5(O)C(OC(=O)C(C)(O)C(C)O)CC[C@@]3(C)C5C(OC(C)=O)[C@@H](OC(C)=O)C4[C@@]21O (stereo not given in full)	0.53	x
Cc1[nH]nc2c1C(c1ccccc1Br)SCC(=O)N2 (stereo not given)	1.1	-1.1
CC[C@@H](CO)NC(=O)[C@@H]1C=C2c3cccc4c3c(cn4C)C[C@H]2N(C)C1	x	1.1
COc1ccc(Br)cc1C1SCC(=O)Nc2c1c(C)nn2-c1nc(C)cc(C)n1 (stereo not given)	-0.87	-0.42
COc1ccc(Cc2nccc3cc(OC)c(OC)cc23)cc1OC	1.6	13*
CCCCc1nc(N2CCNCC2)c(C#N)c2c1COC(C)(C)C2	0.02	-0.32
CC[C@@H](C)C(=O)O[C@H]1[C@H](O)[C@H]2[C@@H](CN3C[C@@H](C)CC[C@H]3[C@@]2(C)O)[C@@H]2C[C@]34OC5(O)[C@@H](OC(=O)C(C)(O)C(C)O)CC[C@@]3(C)[C@@H]5[C@@H](OC(C)=O)[C@@H](OC(C)=O)[C@H]4[C@@]21O (stereo not given in full)	10*	x
C=CCn1c(C)c(C(=O)OCC)c2cc(O)ccc21	2.2	-3.6
O=C1C2CCN(CC2)C1Cc1ccco1 (stereo not given)	x	12*
CCn1nc(-c2ccccc2)nc2c(=O)n(C)c(=O)nc1-2	-7.7	-0.92
Nc1c(Oc2ccccc2)cc(O)c2c1C(=O)c1ccccc1C2=O	x	-1
COCc1nc(SC)nc(OC(=O)N(C)C)c1C	x	-2.4
COC(=O)c1ccccc1NC(C)=O	x	-1.7
c1ccc(-n2cccc2-c2nc(N3CC3)nc(N3CC3)n2)cc1	x	16*
Cn1nc(-c2ccccc2)nc2c(=O)n(C)c(=O)nc1-2	-4.7	5.8*
CC(C)=CCCC1=CC(=O)c2c(O)ccc(O)c2C1=O	34*	x
CCCCn1c(N)c(C(=O)OC)c2nc3ccccc3nc21	1.3	-0.69
SMILES	TAR Tat displ	CDC25B-CDK2 inh
CCCCOc1ccc(C2SCC(=O)Nc3c2c(C)nn3C2CCOC(C)(C)C2)cc1 (stereo not given)	0.51	-0.55
COc1cccc(CN2CCN(Cc3cc(Br)ccc3O)CC2)c1	0.7	16*
COc1ccc(CCNCc2ccc(OC)c(OC)c2)cc1OC	-1.2	-0.56
COc1cc2c3c(c1OC)-c1ccccc1CC3N(C)CC2 (stereo not given)	-9.2	x
CC1(C)C2CCC1(C)C(N1CCNCC1)C2 (stereo not given)	x	-1.4
O=[N+]([O-])c1ccc(O)c([N+](=O)[O-])c1	1.9	x
[Cl-].[Cl][Pt].[NH2-].[NH2-].c1ccncc1	x	3.7*
CN1CC=C(c2noc(CCC(=O)N3CCN(c4ccccc4)CC3)n2)CC1	1.4	-0.44

From PubChem
